Results reported in PubChem BioAssay AID1159580 (chemical genetic matrix, 2015).
About 2,000 (36%) of roughly 5,500 compounds were called active. Roughly 18% stayed inconclusive and do not appear here. Cut-off read from the data, not from the text of the source: active = normalized growth mostly below about 0.91 (no sharp cut-off); inconclusive = no clear call, values can overlap the other calls; inactive = mostly above about 0.92. The list shows a part of the results.

Assay: chemical genetic growth profiling, strain panel (AID 1159580);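 note: tested at 20 µM; growth read once vehicle control cultures reached saturation at 30 °C; 1 = growth at the plate median or of vehicle wells; lower values mean less growth of the strain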
Details: S. cerevisiae deletion strains, growth OD

Measured: normalized growth

Cc1ccc(N=CN(C)C=Nc2ccc(C)cc2C)c(C)c1
inactive: locus YAL021C, strain ccr4, hits give low values 0.944 | locus YAL026C, strain drs2, hits give low values 0.962 | locus YAL030W, strain snc1, hits give low values 0.984 | locus YBL061C, strain skt5, hits give low values 0.986 | locus YBR009C, strain hhf1, hits give low values 0.926 | locus YBR023C, strain chs3, hits give low values 1 | locus YBR171W, strain sec66, hits give low values 0.971 | locus YBR231C, strain swc5, hits give low values 1 | locus YBR279W, strain paf1, hits give low values 0.983 | locus YCL011C, strain gbp2, hits give low values 0.965 | locus YCL016C, strain dcc1, hits give low values 0.971 | locus YCL061C, strain MRC1, hits give low values 0.952 | locus YCL069W, strain vba3, hits give low values 0.979 | locus YCR088W, strain abp1, hits give low values 0.99 | locus YDL005C, strain med2, hits give low values 0.987 | locus YDL040C, strain nat1, hits give low values 0.987 | locus YDR001C, strain nth1, hits give low values 0.979 | locus YDR069C, strain doa4, hits give low values 0.969 | locus YDR137W, strain rgp1, hits give low values 0.981 | locus YDR159W, strain sac3, hits give low values 0.974 | locus YDR195W, strain ref2 1.03 | locus YDR297W, strain sur2, hits give low values 0.977 | locus YDR334W, strain swr1, hits give low values 0.987 | locus YDR335W, strain msn5, hits give low values 0.966 | locus YDR392W, strain spt3, hits give low values 0.925 | locus YEL003W, strain gim4, hits give low values 0.957 | locus YEL037C, strain rad23, hits give low values 0.98 | locus YEL061C, strain CIN8 (second series), hits give low values 0.986 | locus YER015W, strain faa2, hits give low values 0.972 | locus YER016W, strain bim1, hits give low values 0.975 | locus YER111C, strain swi4, hits give low values 0.955 | locus YER155C, strain BEM2 (second series), hits give low values 1.01 | locus YFR010W, strain ubp6, hits give low values 0.987 | locus YGL167C, strain pmr1, hits give low values 0.98 | locus YGL173C, strain kem1, hits give low values 0.962 | locus YGL227W, strain vid30, hits give low values 0.988 | locus YGL240W, strain doc1, hits give low values 0.969 | locus YGL253W, strain hxk2, hits give low values 0.979 | locus YHR013C, strain ard1, hits give low values 0.943 | locus YHR027C, strain rpn1, hits give low values 0.975 | locus YHR030C, strain SLT2, hits give low values 0.999 | locus YHR079C, strain IRE1, hits give low values 1.01 | locus YHR142W, strain chs7, hits give low values 0.957 | locus YJL092W, strain hpr5, hits give low values 0.978 | locus YJL095W, strain BCK1 (second series), hits give low values 0.978 | locus YJL095W, strain BCK1, hits give low values 0.962 | locus YJL115W, strain asf1, hits give low values 0.966 | locus YJL129C, strain trk1, hits give low values 0.976 | locus YJL154C, strain vps35, hits give low values 0.987 | locus YJL164C, strain tpk1, hits give low values 0.97 | locus YJL166W, strain qcr8, hits give low values 0.974 | locus YJR066W, strain TOR1, hits give low values 0.962 | locus YKL160W, strain elf1, hits give low values 0.989 | locus YKR026C, strain gcn3, hits give low values 0.989 | locus YKR091W, strain srl3, hits give low values 0.983 | locus YLL001W, strain dnm1, hits give low values 0.998 | locus YLL026W, hits give low values 0.996 | locus YLL041C, strain sdh2, hits give low values 0.98 | locus YLR027C, strain aat2, hits give low values 0.98 | locus YLR113W, strain HOG1, hits give low values 0.988 | locus YLR221C, strain rsa3, hits give low values 0.941 | locus YLR258W, strain gsy2, hits give low values 0.98 | locus YLR262C, strain YPT6 (second series), hits give low values 0.962 | locus YLR320W, strain mms22, hits give low values 0.969 | locus YLR342W, strain FKS1, hits give low values 0.985 | locus YLR357W, strain rsc2, hits give low values 0.898 | locus YLR370C, strain arc18, hits give low values 0.985 | locus YLR384C, strain iki3, hits give low values 0.993 | locus YML120C, strain ndi1, hits give low values 0.975 | locus YMR058W, strain fet3, hits give low values 0.972 | locus YMR125W, strain sto1, hits give low values 1 | locus YMR129W, hits give low values 0.97 | locus YMR205C, strain PFK2, hits give low values 0.998 | locus YMR231W, strain pep5, hits give low values 0.995 | locus YNL071W, strain lat1, hits give low values 0.978 | locus YNL183C, strain NPR1, hits give low values 0.976 | locus YNL209W, strain ssb2, hits give low values 0.978 | locus YNL248C, strain rpa49, hits give low values 0.905 | locus YNL322C, strain KRE1 (second series), hits give low values 0.967 | locus YNR049C, strain mso1, hits give low values 0.948 | locus YOR001W, strain rrp6, hits give low values 0.984 | locus YOR070C, strain gyp1, hits give low values 0.975 | locus YOR080W, strain dia2, hits give low values 0.973 | locus YOR083W, strain WHI5, hits give low values 0.983 | locus YOR106W, strain vam3, hits give low values 0.95 | locus YOR231W, strain MKK1, hits give low values 0.994 | locus YOR265W, strain rbl2, hits give low values 0.991 | locus YOR270C, strain vph1, hits give low values 0.837 | locus YOR290C, strain snf2, hits give low values 0.949 | locus YPL051W, strain arl3, hits give low values 0.965 | locus YPL078C, strain atp4, hits give low values 0.97 | locus YPL106C, strain sse1, hits give low values 0.948 | locus YPL240C, strain hsp82, hits give low values 0.994 | locus YPL256C, strain CLN2, hits give low values 1.01
